From PubChem BioAssay (Tox21)
Unmarked numbers belong to inactive results. Results filed as inconclusive are left out. Where a call stands in place of a potency, no number is given. The source made the active and inactive calls. Unless noted, the call rests on the fitted dose curve.

Tests used:
[1] = Nuclear factor erythroid 2-related factor 2/antioxidant responsive element (Nrf2/ARE) small molecule agonists: qHTS cell viability counter screen in human keratinocytes (AID 1919968; active means well fitted curve in the direction sought with a large enough effect in the repeat runs; an effect the other way counts as inactive or inconclusive; further: nearly all actives have a fitted effect of over 55% in size; further: potency means the concentration at half of the fitted maximal effect)
Outline: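 KeratinoSens HaCaT cells, 1,500/well, preincubated 5 h, then exposed to compounds in DMSO for 23 h at 37 C/5% CO2. Viability read as CellTiter-Fluor fluorescence after 1 h, in the same wells as the ARE-luciferase read.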

[2] = Nuclear factor erythroid 2-related factor 2/antioxidant responsive element (Nrf2/ARE) small molecule agonists: luciferase reporter gene qHTS assay in human keratinocytes (AID 1919969); further: nearly all actives have a fitted effect of over 35% in size; further: potency means the concentration at half of the fitted maximal effect
[3] = target: Gonadotropin-releasing hormone receptor (Homo sapiens) (UniProt P30968); assay: Human gonadotropin-releasing hormone receptor (GnRHR) small molecule agonists, calcium flux assay in GnRHR-HEK293 cells (AID 1920063); further: nearly all actives have a fitted effect of over 35% in size; further: potency means the concentration at half of the fitted maximal effect
Chain of Gonadotropin-releasing hormone receptor (Homo sapiens) (P30968 whole entry, looked up): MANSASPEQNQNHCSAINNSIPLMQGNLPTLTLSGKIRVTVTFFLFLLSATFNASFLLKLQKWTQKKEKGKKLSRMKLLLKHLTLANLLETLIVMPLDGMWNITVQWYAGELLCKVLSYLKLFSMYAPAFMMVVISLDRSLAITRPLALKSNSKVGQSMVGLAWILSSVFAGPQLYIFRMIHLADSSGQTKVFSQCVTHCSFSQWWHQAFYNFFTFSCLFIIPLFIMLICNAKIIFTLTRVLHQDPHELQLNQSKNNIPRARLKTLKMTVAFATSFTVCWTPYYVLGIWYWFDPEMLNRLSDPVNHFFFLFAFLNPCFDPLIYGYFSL
Outline: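 HEK293 cells stably expressing human GnRHR were dye-loaded for 1 h at 37 C. Compound was added in agonist mode and fluorescence (Ex/Em 480/540) recorded kinetically for 3 min. Fifteen concentrations, triplicates.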

[4] = G protein-coupled receptor (GPCR) small molecule agonists, calcium flux assay: HEK293 wild type cell line counter screen (AID 1920065)
Outline: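 Wild-type HEK293 cells plated 18 h, loaded with calcium dye 1 h at 37 C, then compounds added in agonist mode (ATP as positive control). Kinetic fluorescence Ex/Em 480/540 recorded 3 min at 1 sec intervals; 15 concentrations, triplicate.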

[5] = p53 small molecule agonists, cell-based qHTS assay with rat liver microsomes (AID 1963578)
Outline: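 Metabolic activation is supplied by rat liver microsomes with NADPH (each 0.5 mg/mL final). p53RE-bla cells incubate with compound 16 h at 37 C; reporter activity is measured by LiveBLAzer fluorescence.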

[6] = p53 small molecule agonists, cell-based qHTS assay with human liver microsomes: qHTS cell viability counter screen (AID 1963579); further: nearly all actives have a fitted effect of over 45% in size
Outline: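 After the 460/530 nm beta-lactamase read, CellTiter-Glo was added to the same wells and luminescence measured after 30 min at room temperature, giving viability of p53RE-bla cells treated 16 h with compounds plus microsomes and NADPH.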

[7] = p53 small molecule agonists, cell-based qHTS assay with rat liver microsomes: qHTS cell viability counter screen (AID 1963580); further: nearly all actives have a fitted effect of over 45% in size
Outline: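 p53RE-bla HCT-116 cells were exposed 16 h at 37 C to compounds with rat liver microsomes (0.5 mg/mL) and NADPH (0.5 mg/mL). Viability was measured in the same wells as ATP content by CellTiter-Glo luminescence.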

[8] = p53 small molecule agonists, cell-based qHTS assay: qHTS cell viability counter screen (AID 1963581); further: nearly all actives have a fitted effect of over 45% in size
Outline: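 p53RE-bla HCT-116 cells, compounds added 5 h after plating and incubated 16 h at 37 C. Cytotoxicity measured in the same wells as intracellular ATP by CellTiter-Glo luminescence after 30 min at room temperature.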

[9] = target: 5-hydroxytryptamine receptor 2A (Homo sapiens) (UniProt P28223); assay: 5-hydroxytryptamine receptor 2A (HTR2A) small molecule antagonists, cell-based qHTS assay (AID 1963586); further: nearly all actives have a fitted effect of over 45% in size; further: potency means the concentration at half of the fitted maximal effect
Chain of 5-hydroxytryptamine receptor 2A (Homo sapiens) (P28223 whole entry, looked up): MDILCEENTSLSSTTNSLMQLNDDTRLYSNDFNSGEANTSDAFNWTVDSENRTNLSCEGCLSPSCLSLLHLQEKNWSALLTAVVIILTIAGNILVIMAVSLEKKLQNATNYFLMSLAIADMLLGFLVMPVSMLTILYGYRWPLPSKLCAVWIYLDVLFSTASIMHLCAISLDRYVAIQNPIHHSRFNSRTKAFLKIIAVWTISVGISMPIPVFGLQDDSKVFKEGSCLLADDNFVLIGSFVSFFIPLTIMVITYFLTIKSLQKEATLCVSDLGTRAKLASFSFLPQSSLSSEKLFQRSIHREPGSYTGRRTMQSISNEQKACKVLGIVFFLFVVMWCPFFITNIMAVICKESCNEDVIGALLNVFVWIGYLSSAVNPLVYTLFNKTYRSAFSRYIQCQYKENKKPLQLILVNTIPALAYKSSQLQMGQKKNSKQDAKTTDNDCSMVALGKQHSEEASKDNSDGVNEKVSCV
Outline: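 Antagonist-mode intracellular calcium assay: DOI (4 nM) added after 5 min compound pre-incubation at room temperature to dye-loaded HTR2A-CHO cells. Fluorescence followed for 3 min, sampled every second.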

[10] = target: 5-hydroxytryptamine receptor 2A (Homo sapiens) (UniProt P28223); assay: 5-hydroxytryptamine receptor 2A (HTR2A) small molecule agonists, cell-based qHTS assay (AID 1963587); further: nearly all actives have a fitted effect of over 30% in size; further: potency means the concentration at half of the fitted maximal effect
Outline: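 CHO cells stably expressing human HTR2A, plated 18 h, loaded with calcium dye 1 h at 37 C. Agonist mode: compounds added and intracellular calcium fluorescence recorded kinetically for 2 min at 1 sec intervals.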

[11] = target: Muscarinic acetylcholine receptor M1 (Homo sapiens) (UniProt P11229); assay: Cholinergic receptor muscarinic 1 (CHRM1) small molecule antagonists, cell-based qHTS assay (AID 1963588); further: nearly all actives have a fitted effect of over 40% in size
Chain of Muscarinic acetylcholine receptor M1 (Homo sapiens) (P11229 whole entry, looked up): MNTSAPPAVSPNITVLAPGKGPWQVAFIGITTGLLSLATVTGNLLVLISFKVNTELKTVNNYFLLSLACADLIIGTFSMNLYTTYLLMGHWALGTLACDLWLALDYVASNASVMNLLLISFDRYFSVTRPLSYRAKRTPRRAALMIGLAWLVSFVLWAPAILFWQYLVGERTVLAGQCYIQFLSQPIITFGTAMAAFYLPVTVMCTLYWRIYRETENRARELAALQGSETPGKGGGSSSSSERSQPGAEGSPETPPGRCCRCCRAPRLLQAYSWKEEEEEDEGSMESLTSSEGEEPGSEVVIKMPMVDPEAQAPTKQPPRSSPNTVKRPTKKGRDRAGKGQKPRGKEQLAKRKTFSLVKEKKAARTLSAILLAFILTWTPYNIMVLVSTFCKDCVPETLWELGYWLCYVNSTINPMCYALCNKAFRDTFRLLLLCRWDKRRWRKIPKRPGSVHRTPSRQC
Outline: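 CHRM1-CHO calcium-flux assay, antagonist mode. Cells were seeded 18 h, dye-loaded 1 h at 37 C and given compound for 5 min at RT, then acetylcholine was added at 50nM. FDSS fluorescence was read 3 min; 15 concentrations, three runs.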

[12] = target: Muscarinic acetylcholine receptor M1 (Homo sapiens) (UniProt P11229); assay: Cholinergic receptor muscarinic 1 (CHRM1) small molecule agonists, cell-based qHTS assay (AID 1963589); further: nearly all actives have a fitted effect of over 35% in size
Outline: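 CHO cells stably expressing human CHRM1 were loaded with calcium dye for 1 h at 37 C, then compound was added in agonist mode. Intracellular calcium fluorescence was followed kinetically at 1 s intervals. Fifteen concentrations were tested in three independent runs.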

[13] = cAMP Responsive Elements (CRE) small molecule antagonists, cell-based qHTS assay (AID 1963591; active means well fitted inhibition curve with a large enough effect in the signal ratio in the repeat runs, not every such curve was filed as active; the % refers to the signal ratio; further: potency means the concentration at half of the fitted maximal effect)
Outline: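 CRE-bla HEK293T cells plated 18 h, then given compound plus NKH477 at 0.25 uM final for 3 h at 37C. Beta-lactamase reporter read with LiveBLAzer B/G FRET substrate after 2 h at room temperature.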

[14] = target: Beta-2 adrenergic receptor (Homo sapiens) (UniProt P07550); assay: Adrenergic beta2 receptor (ADRB2) small molecule antagonists, cell-based qHTS assay (AID 1963592); further: nearly all actives have a fitted effect of over 50% in size; further: potency means the concentration at half of the fitted maximal effect
Chain of Beta-2 adrenergic receptor (Homo sapiens) (P07550 whole entry, looked up): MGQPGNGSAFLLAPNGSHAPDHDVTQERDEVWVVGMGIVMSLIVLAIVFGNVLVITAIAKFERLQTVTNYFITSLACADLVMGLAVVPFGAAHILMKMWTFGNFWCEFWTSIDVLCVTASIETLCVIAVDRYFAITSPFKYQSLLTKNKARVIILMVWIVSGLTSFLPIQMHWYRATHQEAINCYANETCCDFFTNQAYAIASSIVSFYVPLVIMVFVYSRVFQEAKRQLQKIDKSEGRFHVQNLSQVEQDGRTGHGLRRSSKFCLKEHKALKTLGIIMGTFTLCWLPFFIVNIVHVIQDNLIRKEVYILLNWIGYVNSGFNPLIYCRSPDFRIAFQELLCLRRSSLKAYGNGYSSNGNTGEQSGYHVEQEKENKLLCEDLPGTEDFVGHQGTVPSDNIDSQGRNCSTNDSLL
Outline: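 Cells (CHO, stable ADRB2 overexpression) incubated 18-20hr at 37C; compounds added from DMSO; agonist mix (1nM isoproterenol, 100uM IBMX, 25uM Ro-20-1724) added; 0.5hr RT; d2-cAMP and anti-cAMP-cryptate added; 1hr RT; 665/615 nm read.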

[15] = target: D(2) dopamine receptor (Homo sapiens) (UniProt P14416); assay: Dopamine D2 receptor (DRD2) small molecule agonists, cell-based qHTS assay (AID 1963594); further: nearly all actives have a fitted effect of over 35% in size
Chain of D(2) dopamine receptor (Homo sapiens) (P14416 whole entry, looked up): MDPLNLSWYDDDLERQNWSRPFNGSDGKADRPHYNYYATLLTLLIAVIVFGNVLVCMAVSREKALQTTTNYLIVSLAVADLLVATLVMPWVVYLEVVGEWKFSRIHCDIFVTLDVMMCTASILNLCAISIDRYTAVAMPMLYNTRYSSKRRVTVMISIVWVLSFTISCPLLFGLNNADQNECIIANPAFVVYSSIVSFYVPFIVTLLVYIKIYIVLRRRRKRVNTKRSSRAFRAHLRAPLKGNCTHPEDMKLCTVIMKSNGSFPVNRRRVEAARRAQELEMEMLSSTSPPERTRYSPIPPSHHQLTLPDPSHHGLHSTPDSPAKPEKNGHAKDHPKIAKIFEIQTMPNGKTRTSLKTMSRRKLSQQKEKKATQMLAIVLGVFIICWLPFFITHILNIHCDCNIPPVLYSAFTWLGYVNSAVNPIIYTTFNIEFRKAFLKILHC
Outline: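 HEK293 cells stably expressing human DRD2, pre-treated with PDE inhibitor Ro20-1724 (0.1 mM final) and compound 10 min at room temperature, then stimulated with NKH477 (200nM […]) for 30 min. cAMP read by HTRF (665/620 nm).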

[16] = target: D(2) dopamine receptor (Homo sapiens) (UniProt P14416); assay: Dopamine D2 receptor (DRD2) small molecule antagonists, cell-based qHTS assay (AID 1963595; active means well fitted inhibition curve with a large enough effect in the signal ratio in the repeat runs, with a control signal flat; the % refers to the signal ratio)
Outline: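 Cells were plated and grown for 24 h at 37 °C. Ro20-1724 (0.1 mM final) went in first, then compound for 10 min. NKH477 (200 nM) with quinpirole (12 nM) followed for 30 min at RT, then HTRF detection reagents for 1 h.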

[17] = cAMP Responsive Elements (CRE) small molecule agonists, cell-based qHTS assay (AID 1963590)
Outline: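 CRE-bla HEK 293T cells, 2,000/well in DMEM with 10% dialyzed FBS and 25 mM HEPES, pre-incubated 18 h at 37 C, then exposed to compound 3 h at 37 C. Beta-lactamase reporter read with LiveBLAzer B/G FRET substrate after 2 h at room temperature.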

[18] = p53 small molecule agonists, cell-based qHTS assay (AID 1963582; active means well fitted activation curve with a large enough effect in the signal ratio in the repeat runs, not every such curve was filed as active; the % refers to the signal ratio)
Outline: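 p53RE-bla reporter cells, compounds added in DMSO after 5 h plating, incubated 16 h at 37 C. Beta-lactamase read via 2 h room-temperature LiveBLAzer B/G FRET substrate, fluorescence intensity.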

[19] = target: KiSS-1 receptor (Homo sapiens) (UniProt Q969F8); assay: Human kisspeptin (KISS1R) small molecule agonists, calcium flux assay in KISS1R-HEK293 cells (AID 1920064; active means well fitted curve in the direction sought with a large enough effect in the repeat runs; an effect the other way counts as inactive or inconclusive)
Chain of KiSS-1 receptor (Homo sapiens) (Q969F8 whole entry, looked up): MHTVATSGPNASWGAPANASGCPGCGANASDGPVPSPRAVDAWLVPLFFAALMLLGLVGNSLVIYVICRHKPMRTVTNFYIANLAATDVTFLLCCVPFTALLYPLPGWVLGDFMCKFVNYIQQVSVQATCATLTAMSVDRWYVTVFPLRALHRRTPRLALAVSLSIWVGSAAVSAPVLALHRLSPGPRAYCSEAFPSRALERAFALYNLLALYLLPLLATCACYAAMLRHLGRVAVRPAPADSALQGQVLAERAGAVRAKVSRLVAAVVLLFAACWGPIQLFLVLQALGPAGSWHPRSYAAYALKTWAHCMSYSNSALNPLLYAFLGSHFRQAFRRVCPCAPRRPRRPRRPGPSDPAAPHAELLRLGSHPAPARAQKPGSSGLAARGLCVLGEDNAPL
Outline: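 HEK293 cells stably expressing human KISS1R were loaded with calcium dye for 1 h at 37 C, then given compound; fluorescence (Ex/Em 480/540) was read kinetically for 3 min. Fifteen concentrations, triplicate.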

[20] = target: Beta-2 adrenergic receptor (Homo sapiens) (UniProt P07550); assay: Adrenergic beta2 receptor (ADRB2) small molecule agonists, cell-based qHTS assay (AID 1963593);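 further: CHO cells stably overexpressing human ADRB2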
Outline: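 CHO cells stably over-expressing ADRB2 were plated overnight at 37C, then dosed with compounds plus a stimulation mix containing 100uM IBMX and 25uM Ro-20-1724 for 0.5hr at room temperature. cAMP was measured by HTRF competition, 1hr.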

CC1(CN2CCC(n3c(=O)[nH]c4ccccc43)CC2)OCc2ccccc2-n2cccc21 (centres undefined)
Potency [1]: 29.8 µM (active)
Potency [2]: inactive
Potency [3]: inactive
Potency [4]: inactive
Potency [5]: inactive
Potency [6]: inactive
Potency [7]: inactive
Potency [8]: inactive
Potency [9]: 1.83 µM (active)
Potency [10]: inactive
Potency [11]: inactive
Potency [12]: inactive
Potency [13]: inactive
Potency [14]: 29.8 µM (active)
Potency [15]: inactive
Potency [16]: inactive

CCCC/C=C/C=C\C=O
Potency [1]: inactive
Potency [2]: 61.1 µM (active)
Potency [3]: inactive
Potency [4]: inactive
Potency [5]: inactive
Potency [6]: inactive
Potency [7]: inactive
Potency [8]: inactive
Potency [9]: inactive
Potency [10]: inactive
Potency [17]: inactive
Potency [14]: inactive
Potency [15]: inactive
Potency [16]: inactive

O=C(Cl)c1ccc(F)c(Cl)c1
Potency [1]: inactive
Potency [2]: inactive
Potency [3]: inactive
Potency [4]: inactive
Potency [5]: inactive
Potency [6]: inactive
Potency [7]: inactive
Potency [8]: inactive
Potency [18]: inactive
Potency [9]: inactive
Potency [10]: inactive
Potency [11]: inactive
Potency [12]: inactive
Potency [17]: inactive
Potency [13]: inactive
Potency [14]: inactive
Potency [15]: inactive
Potency [16]: inactive

CC1(C)CC(O)CC(C)(C)N1[O]
Potency [1]: inactive
Potency [2]: inactive
Potency [3]: inactive
Potency [19]: inactive
Potency [7]: inactive
Potency [9]: inactive
Potency [10]: inactive
Potency [12]: inactive
Potency [17]: inactive
Potency [13]: inactive
Potency [14]: inactive
Potency [15]: inactive
Potency [16]: inactive

CCCCCCCCOC(=O)c1cc(O)c(O)c(O)c1
Potency [1]: 61.1 µM (active)
Potency [2]: inactive
Potency [3]: 34.7 µM (active)
Potency [4]: inactive
Potency [5]: inactive
Potency [6]: inactive
Potency [7]: inactive
Potency [9]: inactive
Potency [10]: 49 µM (active)
Potency [11]: inactive
Potency [17]: inactive
Potency [13]: 30.6 µM (active)
Potency [15]: inactive

CCOC(C)OCC
Potency [1]: inactive
Potency [2]: inactive
Potency [3]: inactive
Potency [19]: inactive
Potency [6]: inactive
Potency [7]: inactive
Potency [9]: inactive
Potency [10]: inactive
Potency [11]: inactive
Potency [12]: inactive
Potency [17]: inactive
Potency [13]: inactive
Potency [14]: inactive
Potency [20]: inactive
Potency [15]: inactive

OC/C(Br)=C(\Br)CO
Potency [1]: inactive
Potency [2]: inactive
Potency [3]: inactive
Potency [19]: inactive
Potency [6]: inactive
Potency [7]: inactive
Potency [9]: inactive
Potency [10]: inactive
Potency [11]: inactive
Potency [17]: inactive
Potency [15]: inactive
Potency [16]: inactive

FC1(F)C(F)(F)C(F)(F)C2(F)C(F)(F)C(F)(F)C(F)(F)C(F)(F)C2(F)C1(F)F (centres undefined)
Potency [1]: inactive
Potency [2]: inactive
Potency [3]: inactive
Potency [4]: inactive
Potency [5]: inactive
Potency [6]: inactive
Potency [7]: inactive
Potency [8]: inactive
Potency [18]: inactive
Potency [9]: inactive
Potency [10]: inactive
Potency [11]: inactive
Potency [17]: inactive
Potency [13]: inactive
Potency [14]: inactive
Potency [20]: inactive
Potency [16]: inactive

COc1cc(NCc2ccc3nc(N)nc(N)c3c2C)cc(OC)c1OC
Potency [1]: inactive
Potency [2]: inactive
Potency [3]: inactive
Potency [19]: inactive
Potency [6]: inactive
Potency [7]: inactive
Potency [9]: inactive
Potency [10]: inactive
Potency [12]: inactive
Potency [14]: inactive
Potency [20]: inactive
Potency [15]: inactive
Potency [16]: inactive

CC(C)(CO)[C@@H](O)C(=O)NCCCO
Potency [1]: inactive
Potency [2]: inactive
Potency [3]: inactive
Potency [19]: inactive
Potency [6]: inactive
Potency [8]: inactive
Potency [17]: inactive
Potency [13]: inactive
Potency [14]: inactive
Potency [20]: inactive
Potency [15]: inactive

CCN(CC)CC1CCCCN1CC(=O)N1c2ccccc2C(=O)Nc2cccnc21 (centres undefined)
Potency [1]: inactive
Potency [2]: inactive
Potency [3]: inactive
Potency [19]: inactive
Potency [6]: inactive
Potency [8]: inactive
Potency [9]: inactive
Potency [10]: inactive
Potency [11]: inactive
Potency [17]: inactive
Potency [13]: inactive
Potency [14]: inactive
Potency [20]: inactive
Potency [15]: inactive
Potency [16]: inactive

CCN(Cc1ccccc1)c1ccccc1
Potency [1]: inactive
Potency [2]: inactive
Potency [3]: inactive
Potency [4]: inactive
Potency [5]: inactive
Potency [6]: inactive
Potency [7]: inactive
Potency [18]: inactive
Potency [9]: inactive
Potency [10]: inactive
Potency [11]: inactive
Potency [17]: inactive
Potency [13]: inactive
Potency [14]: inactive
Potency [15]: inactive
Potency [16]: inactive

CC(=O)Oc1cccc2c1C(=O)c1c(OC(C)=O)cc(C(=O)O)cc1C2=O
Potency [1]: inactive
Potency [2]: inactive
Potency [3]: inactive
Potency [19]: inactive
Potency [6]: inactive
Potency [7]: inactive
Potency [10]: inactive
Potency [11]: inactive
Potency [12]: inactive
Potency [14]: inactive
Potency [15]: inactive

CC(=O)OC(C(=O)c1ccccc1)c1ccccc1 (centres undefined)
Potency [1]: inactive
Potency [2]: inactive
Potency [3]: inactive
Potency [4]: inactive
Potency [5]: inactive
Potency [6]: inactive
Potency [7]: inactive
Potency [8]: inactive
Potency [18]: inactive
Potency [9]: 0.0011 µM (active)
Potency [10]: inactive
Potency [11]: inactive
Potency [12]: inactive
Potency [17]: inactive
Potency [13]: inactive
Potency [14]: inactive
Potency [15]: inactive
Potency [16]: inactive

Cc1c(F)c(N2CCNC(C)C2)cc2c1c(=O)c(C(=O)O)cn2C1CC1 (centres undefined)
Potency [1]: inactive
Potency [2]: inactive
Potency [3]: inactive
Potency [19]: inactive
Potency [7]: inactive
Potency [8]: inactive
Potency [14]: inactive
Potency [15]: inactive
Potency [16]: inactive

O=C(c1ccc(O)c(O)c1)c1ccc(O)cc1O
Potency [1]: inactive
Potency [2]: inactive
Potency [3]: inactive
Potency [19]: inactive
Potency [6]: inactive
Potency [7]: inactive
Potency [9]: 47.1 µM (active)
Potency [10]: inactive
Potency [11]: inactive
Potency [14]: inactive

O=C(NS(=O)(=O)/C=C/c1cccs1)c1ccc(F)cc1Br
Potency [1]: inactive
Potency [2]: 27.3 µM (active)
Potency [3]: inactive
Potency [19]: inactive
Potency [6]: inactive
Potency [7]: inactive
Potency [8]: inactive
Potency [10]: inactive
Potency [11]: inactive
Potency [12]: inactive
Potency [17]: inactive
Potency [14]: inactive
Potency [16]: inactive
